Source: the supplement of paper PMC10849652
Of roughly 8,800 targets only a part is listed; those with a hit were picked by preference. About 0.5% of all pairs of compound and target were hits. Values without a mark were called inactive.

What was measured:
Assay in all cases: log2 fold change, soluble protein after heating vs DMSO (PISA); higher = thermal stabilisation; K562 lysate, 10 uM; active = over 0.2 and 3.5 SD of the protein, either way, in both replicates (recomputed)
[1] = compound: NCC(=O)Nc1ccc(-n2nc(C(F)(F)F)cc2-c2ccc3c(ccc4ccccc43)c2)cc1
Method in brief: (§1)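 K562 pellets were dounce-homogenised in PBS pH 7.4 with 1 mM MgCl2, and the crude extract at 1 mg/mL protein was treated with 10 μM compound for 30 min. Aliquots were heated for 3 min across 48°C-58°C, pooled, and brought to 0.5% NP-40 at 4°C; soluble protein was the supernatant after 21,000xg for 90 min. Soluble protein was quantified by TMTpro 16plex LC-MS/MS with channel sums equalised, and reported as log2 fold change in thermal stability against DMSO controls, with values from duplicates.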

vorinostat = compound: O=C(CCCCCCC(=O)Nc1ccccc1)NO [vorinostat]
Method in brief: as §1

silmitasertib = compound: O=C(O)c1ccc2c(c1)nc(Nc1cccc(Cl)c1)c1ccncc12 [silmitasertib]
Method in brief: as §1

[2] = compound: O=C1NC(=O)C(c2cnc3ccccn23)=C1c1cn2c3c(cc(F)cc13)CN(C(=O)N1CCCCC1)CC2
Method in brief: as §1

entospletinib = compound: c1cn2cc(-c3ccc4cn[nH]c4c3)nc(Nc3ccc(N4CCOCC4)cc3)c2n1 [entospletinib]
Method in brief: as §1

Sequence of UniProt Q70CQ2 (Q70CQ2 whole entry, looked up): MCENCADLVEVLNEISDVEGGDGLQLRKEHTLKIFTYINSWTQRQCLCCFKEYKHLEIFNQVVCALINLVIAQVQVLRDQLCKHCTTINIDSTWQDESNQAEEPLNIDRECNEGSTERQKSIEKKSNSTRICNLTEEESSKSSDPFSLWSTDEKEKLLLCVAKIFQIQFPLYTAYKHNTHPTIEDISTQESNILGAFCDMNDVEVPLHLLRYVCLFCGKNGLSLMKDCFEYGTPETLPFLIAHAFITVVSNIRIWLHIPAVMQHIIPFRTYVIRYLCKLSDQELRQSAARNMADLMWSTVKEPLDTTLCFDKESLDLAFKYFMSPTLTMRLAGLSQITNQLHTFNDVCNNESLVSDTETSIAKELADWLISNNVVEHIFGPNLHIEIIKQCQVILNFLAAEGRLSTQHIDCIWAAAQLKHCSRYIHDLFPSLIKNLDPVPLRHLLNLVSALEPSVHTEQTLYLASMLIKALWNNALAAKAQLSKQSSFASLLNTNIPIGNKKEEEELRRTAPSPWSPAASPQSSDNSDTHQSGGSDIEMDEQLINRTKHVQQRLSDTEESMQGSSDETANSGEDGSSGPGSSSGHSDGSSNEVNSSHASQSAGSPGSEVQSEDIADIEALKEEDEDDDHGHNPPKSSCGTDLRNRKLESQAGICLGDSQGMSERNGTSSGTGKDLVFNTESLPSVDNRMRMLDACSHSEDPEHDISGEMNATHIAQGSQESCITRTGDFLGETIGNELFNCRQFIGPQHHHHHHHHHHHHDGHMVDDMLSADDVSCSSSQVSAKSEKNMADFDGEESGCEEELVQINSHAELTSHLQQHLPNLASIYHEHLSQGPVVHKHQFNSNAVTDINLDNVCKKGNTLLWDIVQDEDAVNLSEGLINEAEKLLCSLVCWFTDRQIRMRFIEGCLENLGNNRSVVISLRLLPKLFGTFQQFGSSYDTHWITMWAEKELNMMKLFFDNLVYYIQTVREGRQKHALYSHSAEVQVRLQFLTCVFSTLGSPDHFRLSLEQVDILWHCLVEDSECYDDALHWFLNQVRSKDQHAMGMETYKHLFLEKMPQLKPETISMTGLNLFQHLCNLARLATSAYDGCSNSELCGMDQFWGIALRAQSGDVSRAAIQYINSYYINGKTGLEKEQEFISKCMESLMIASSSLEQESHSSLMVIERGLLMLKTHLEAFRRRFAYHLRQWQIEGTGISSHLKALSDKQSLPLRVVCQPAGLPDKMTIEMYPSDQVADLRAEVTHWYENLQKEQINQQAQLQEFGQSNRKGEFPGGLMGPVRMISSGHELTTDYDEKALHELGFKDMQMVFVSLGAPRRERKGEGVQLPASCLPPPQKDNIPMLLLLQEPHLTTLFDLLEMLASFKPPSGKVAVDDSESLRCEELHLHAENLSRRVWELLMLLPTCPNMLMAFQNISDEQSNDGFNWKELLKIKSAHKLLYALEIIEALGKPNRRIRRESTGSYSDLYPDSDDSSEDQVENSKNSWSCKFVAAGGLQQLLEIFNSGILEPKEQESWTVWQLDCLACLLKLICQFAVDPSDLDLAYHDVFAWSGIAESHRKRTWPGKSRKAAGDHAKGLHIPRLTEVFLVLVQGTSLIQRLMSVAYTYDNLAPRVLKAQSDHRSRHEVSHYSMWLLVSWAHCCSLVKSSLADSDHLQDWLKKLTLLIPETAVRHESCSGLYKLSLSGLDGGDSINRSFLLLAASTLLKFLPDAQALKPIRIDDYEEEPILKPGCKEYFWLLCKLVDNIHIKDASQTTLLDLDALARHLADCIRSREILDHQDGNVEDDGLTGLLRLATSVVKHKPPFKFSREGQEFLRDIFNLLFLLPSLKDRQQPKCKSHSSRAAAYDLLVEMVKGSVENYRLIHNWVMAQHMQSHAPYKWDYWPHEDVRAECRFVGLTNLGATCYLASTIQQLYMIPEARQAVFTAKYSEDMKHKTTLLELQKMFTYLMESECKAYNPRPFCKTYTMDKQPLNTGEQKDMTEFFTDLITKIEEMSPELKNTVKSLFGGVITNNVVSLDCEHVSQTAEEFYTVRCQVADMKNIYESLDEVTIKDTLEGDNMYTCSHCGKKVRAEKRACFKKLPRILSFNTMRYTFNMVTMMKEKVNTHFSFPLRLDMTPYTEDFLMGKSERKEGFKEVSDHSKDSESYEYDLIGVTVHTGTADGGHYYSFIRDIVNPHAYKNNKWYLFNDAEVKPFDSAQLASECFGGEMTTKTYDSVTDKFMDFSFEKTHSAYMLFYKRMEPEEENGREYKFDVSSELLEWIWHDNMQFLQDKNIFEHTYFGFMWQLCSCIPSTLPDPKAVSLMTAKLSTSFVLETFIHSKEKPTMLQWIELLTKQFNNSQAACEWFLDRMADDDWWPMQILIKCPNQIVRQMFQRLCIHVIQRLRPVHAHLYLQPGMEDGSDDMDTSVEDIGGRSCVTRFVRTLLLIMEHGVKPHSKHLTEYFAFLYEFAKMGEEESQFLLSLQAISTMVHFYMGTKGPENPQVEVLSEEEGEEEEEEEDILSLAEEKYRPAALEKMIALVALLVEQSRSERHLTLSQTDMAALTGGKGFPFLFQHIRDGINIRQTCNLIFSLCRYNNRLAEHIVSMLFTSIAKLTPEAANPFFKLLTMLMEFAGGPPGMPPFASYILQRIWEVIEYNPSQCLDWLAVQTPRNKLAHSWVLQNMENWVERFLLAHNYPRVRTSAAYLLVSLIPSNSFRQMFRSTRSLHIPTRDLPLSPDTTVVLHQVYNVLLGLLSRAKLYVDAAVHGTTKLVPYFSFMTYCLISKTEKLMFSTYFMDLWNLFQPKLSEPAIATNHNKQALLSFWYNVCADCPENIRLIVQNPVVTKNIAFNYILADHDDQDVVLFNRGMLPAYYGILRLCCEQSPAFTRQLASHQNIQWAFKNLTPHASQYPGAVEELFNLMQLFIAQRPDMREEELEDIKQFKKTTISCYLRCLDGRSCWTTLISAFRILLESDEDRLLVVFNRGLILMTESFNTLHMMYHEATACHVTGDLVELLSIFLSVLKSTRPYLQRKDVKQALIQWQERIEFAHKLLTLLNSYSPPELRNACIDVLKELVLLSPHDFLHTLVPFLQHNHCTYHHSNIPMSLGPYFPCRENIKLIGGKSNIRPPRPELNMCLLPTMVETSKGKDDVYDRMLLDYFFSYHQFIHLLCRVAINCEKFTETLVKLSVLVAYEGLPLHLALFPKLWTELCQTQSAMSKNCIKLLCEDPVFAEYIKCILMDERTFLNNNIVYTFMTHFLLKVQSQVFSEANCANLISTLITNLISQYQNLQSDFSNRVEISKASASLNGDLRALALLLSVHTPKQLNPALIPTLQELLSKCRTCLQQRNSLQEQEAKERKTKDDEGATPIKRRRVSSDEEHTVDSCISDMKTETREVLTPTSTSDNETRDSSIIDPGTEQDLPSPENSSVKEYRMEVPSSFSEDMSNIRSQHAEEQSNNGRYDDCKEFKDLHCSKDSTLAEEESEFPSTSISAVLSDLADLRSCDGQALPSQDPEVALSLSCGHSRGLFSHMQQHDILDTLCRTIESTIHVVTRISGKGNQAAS
Sequence of UniProt Q9Y484 (Q9Y484 whole entry, looked up): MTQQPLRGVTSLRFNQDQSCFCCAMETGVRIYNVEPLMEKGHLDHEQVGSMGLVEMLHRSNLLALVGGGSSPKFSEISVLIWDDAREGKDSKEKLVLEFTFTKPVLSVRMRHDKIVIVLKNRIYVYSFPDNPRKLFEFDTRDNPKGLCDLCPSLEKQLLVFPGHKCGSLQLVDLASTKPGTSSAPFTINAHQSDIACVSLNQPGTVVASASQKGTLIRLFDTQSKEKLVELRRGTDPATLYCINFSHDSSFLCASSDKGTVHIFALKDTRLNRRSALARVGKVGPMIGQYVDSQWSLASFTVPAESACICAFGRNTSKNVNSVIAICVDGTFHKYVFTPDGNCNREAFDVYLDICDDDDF
Sequence of UniProt P15498 (P15498 whole entry, looked up): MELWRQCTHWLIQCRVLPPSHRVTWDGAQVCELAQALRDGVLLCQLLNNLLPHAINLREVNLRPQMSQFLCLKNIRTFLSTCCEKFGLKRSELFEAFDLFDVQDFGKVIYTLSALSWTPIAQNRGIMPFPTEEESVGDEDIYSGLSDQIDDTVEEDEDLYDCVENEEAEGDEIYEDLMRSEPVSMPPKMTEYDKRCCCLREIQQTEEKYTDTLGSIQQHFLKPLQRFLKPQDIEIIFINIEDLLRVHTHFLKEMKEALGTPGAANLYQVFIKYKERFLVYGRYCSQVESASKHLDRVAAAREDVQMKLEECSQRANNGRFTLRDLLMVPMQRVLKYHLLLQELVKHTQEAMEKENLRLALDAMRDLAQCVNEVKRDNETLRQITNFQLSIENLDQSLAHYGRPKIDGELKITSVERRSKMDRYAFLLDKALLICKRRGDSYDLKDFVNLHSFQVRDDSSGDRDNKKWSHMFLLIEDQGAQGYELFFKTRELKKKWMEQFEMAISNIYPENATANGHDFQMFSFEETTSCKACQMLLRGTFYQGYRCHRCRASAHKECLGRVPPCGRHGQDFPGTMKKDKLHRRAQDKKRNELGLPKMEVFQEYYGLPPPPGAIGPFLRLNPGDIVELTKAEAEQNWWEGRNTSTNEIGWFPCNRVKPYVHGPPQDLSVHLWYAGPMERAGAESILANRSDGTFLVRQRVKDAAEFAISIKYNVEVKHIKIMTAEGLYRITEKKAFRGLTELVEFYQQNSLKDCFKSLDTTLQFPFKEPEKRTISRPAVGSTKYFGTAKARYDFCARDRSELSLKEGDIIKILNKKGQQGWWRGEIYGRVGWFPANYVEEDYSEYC
Sequence of UniProt Q9UL40 (Q9UL40 whole entry, looked up): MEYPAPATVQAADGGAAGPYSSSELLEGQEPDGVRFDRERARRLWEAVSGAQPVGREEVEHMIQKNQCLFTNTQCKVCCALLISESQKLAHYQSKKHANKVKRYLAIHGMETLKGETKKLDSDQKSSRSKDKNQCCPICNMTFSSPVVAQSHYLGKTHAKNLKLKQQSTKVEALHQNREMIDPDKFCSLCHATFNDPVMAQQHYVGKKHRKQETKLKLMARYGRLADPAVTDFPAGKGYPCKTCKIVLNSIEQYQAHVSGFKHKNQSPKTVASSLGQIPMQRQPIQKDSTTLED

Target | log2 fold change [1] | log2 fold change (vorinostat) | log2 fold change (silmitasertib) | log2 fold change [2] | log2 fold change (entospletinib)
ZZEF1 (UniProt O43149) | 0.02 | -0.263 (active) | 0.011 | 0.012 | 0.004
YTHDC2 (UniProt Q9H6S0) | 0.061 | -0.231 (active) | -0.007 | 0.018 | 0.013
WDHD1 (UniProt O75717) | -0.011 | -0.259 (active) | 0.02 | -0.018 | 0.016
ZMAT2 (UniProt Q96NC0) | 0.033 | 0.188 | -0.051 | -0.024 | 0.021
WEE1 (UniProt P30291) | 0.023 | -0.52 (active) | 0.107 | -0.03 | -0.007
UNC45A (UniProt Q9H3U1) | -0.005 | -0.588 (active) | 0.011 | 0.008 | 0.01
USP9X (UniProt Q93008) | 0.011 | -0.466 (active) | 0.028 | -0.012 | 0
USP34 (UniProt Q70CQ2) | 0.005 | -0.208 (active) | 0.05 | -0.012 | -0.005
WDR45 isoform 2 (UniProt Q9Y484) | 0.018 | 0.025 | 0.016 | 0 | 0.009
XPOT (UniProt O43592) | -0.012 | -0.656 (active) | 0.035 | 0.009 | 0.037
UNC13A (UniProt Q9UPW8) |  | -0.485 | 0.078 |  | 
ZC2HC1A (UniProt Q96GY0) | 0.104 | -0.066 | 0.054 | -0.008 | -0.005
VPS28 (UniProt Q9UK41) | 0.03 | -0.37 (active) | -0.002 | -0.043 | 0.033
ZC3H11A (UniProt O75152) | 0.123 | -0.375 (active) | -0.026 | 0.062 | -0.009
VAV3 isoform 4 (UniProt Q9UKW4) | 0.128 | -0.358 | 0.148 | -0.115 | 0.295
UTRN isoform 2 (UniProt P46939) |  | 0.173 | -0.144 |  | -0.424

Target | log2 fold change [1] | log2 fold change (vorinostat) | log2 fold change (silmitasertib) | log2 fold change [2] | log2 fold change (entospletinib)
ZNF281 (UniProt Q9Y2X9) |  | -0.403 (active) | -0.084 | -0.072 | 
ZSCAN21 (UniProt Q9Y5A6) |  |  |  |  | -0.208
YWHAQ (UniProt P27348) | -0.047 | -0.052 | -0.012 | 0.013 | 0.022
UNKL (UniProt E9PDK2) | -0.336 |  |  | 0.003 | 0.108
WRNIP1 (UniProt Q96S55) | -0.011 | -0.521 (active) | 0 | -0.046 | -0.02
ZYG11A (UniProt Q6WRX3) |  | 0.719 (active) | 0.17 |  | 
WAS (UniProt P42768) |  | -0.07 | 0.025 |  | -0.055
ZMYM4 (UniProt Q5VZL5) | 0.05 | -0.383 (active) | -0.016 | 0.009 | -0.013
WAC isoform 5 (UniProt Q9BTA9) |  | -0.002 | 0.351 |  | 
VASN (UniProt Q6EMK4) |  | 0.233 | -0.263 |  | -0.027
ZNF346 (UniProt Q9UL40) |  | 0.137 | 0.018 | -0.05 | 0.02
WIPI1 (UniProt Q5MNZ9) |  | 0.088 | -0.051 | 0.026 | -0.001
ZNF652 (UniProt Q9Y2D9) |  |  |  | -0.042 | 
ZSCAN26 (UniProt Q16670) |  |  |  | -0.024 | 
ZC3H13 (UniProt Q5T200) | 0.174 | -0.052 | -0.008 | -0.104 | 0.001
VAV1 (UniProt P15498) | -0.003 | -0.268 (active) | 0 | -0.027 | 0.004
